Test results taken from PubChem BioAssay AID651789 (National Center for Advancing Translational Sciences (NCATS), 2012).
Inconclusive results are not listed. A call without a number means that no potency is given here. The source made the active and inactive calls. Calls follow the shape of the dose curve; as a rule, active = well fitted inhibition curve with a large enough effect; inconclusive = small, poorly fitted or top-dose-only effect; inactive = no such curve, though single readings can be large or run the other way.

experiment: Acumen qHTS Assay for Inhibitors of the mTORC1 Signaling Pathway in WT MEF Cells: Hit Validation; conditions: Acumen imaging; series mostly up to 37.3 µM; also: nearly all actives have a fitted effect of over 60% in size
Excerpt: The mammalian target of rapamycin (mTOR) is an intracellular serine/threonine kinase Aberrant regulation of mTOR signaling plays a causative role in a number of human diseases, including cancer, benign tumors such as lymphangioleiomyomatosis (LAM) and Tuberous Sclerosis Complex (TSC), and metabolic diseases such as diabetes and obesity. This project aims to identify inhibitors of ribosomal protein S6 (rpS6) phosphorylation. The phosphorylation of rpS6 is a key event downstream of mTOR activation. The assay uses a phospho-specific antibody of phospho-rpS6 to detect inhibitors of mTOR activation. Mutations in the Tsc1 and Tsc2 genes are the underlying genetic lesions responsible for TSC, causing constitutive activation of the mTORC1 pathway and leading to profound effects on cell metabolism. Aberrant metabolism in cancer has recently received significant attention as a target to develop therapeutic agents in the treatment of cancer.1 As Tsc2-/- cells have lost the ability to respond to energy and growth factor deprivation, these cells are unable to properly down regulate cellular biosynthetic processes in response to metabolic stress, and are thus extremely sensitive to glucose deprivation-induced death.2 A central goal of this project is to explore the unique cell survival and metabolic properties of cells with Tsc1 or Tsc2 by screening for compounds that selectively target the Tsc2-/- MEFs by screening both Tsc2-/- and WT MEF cell lines. We hope to better understand these aspects of TSC physiology in order to exploit them for therapeutic benefit.
NIH Molecular Libraries Probe Production Centers Network [MLPCN]
NIH Chemical Genomics Center [NCGC]
Assay Submitter (PI): Blenis, John; Harvard University
For quantitative high throughput analysis of mTORC1 signaling, we developed a cell-based assay for immuno-fluorescence based detection of rpS6 phosphorylation on the Acumen Explorer that will be used a platform for the primary small molecule screen. Mouse embryonic fibroblasts (MEFs) are cultured in 1536-well plates using DMEM + 10% FBS. Twenty-four hrs after plating, test compounds (solubilized in DMSO) are delivered and incubated with the cells for 24 hrs at 37 degree Celsius. Following the incubation, media with compound is aspirated and the cells are fixed in 4% paraformaldehyde (PFA) containing PBS + 0.2% TX-100. Next, PFA is aspirated, cells are washed two times with PBS plus 0.2% TX-100 and the cells are blocked for 1 hr at room temperature (blocking buffer: LiCOR Blocking Buffer plus 0.2% TX-100). This is followed by aspiration and staining with Alexa-488 conjugated-phospho-rpS6 Ser235/236 antibody for 2 hours at room temperature (Cell Signaling Technology # 4803, 1:50 dilution in blocking buffer). Cells are washed two times with PBS plus 0.2% TX-100, and stained with 10 uM propidium iodide (PI) for 20-25 minutes for cell number measurement (1:500 dilution of Hoescht staining is also added for IN Cell imaging). The plates are scanned on the Acumen Explorer laser scanning instrument (TTP Labtech) using the 488nm laser for simultaneous excitation of the Alexa-488 and PI. […] Fluorescence emission from the PI stain is selected using a 575-640 nm band pass filter. The normalized phospho-S6 staining is calculated as the ratio of the integrated Alexa 488 intensity divided by the integrated PI intensity for the single concentration rapamycin control (7.5 nM) and DMSO columns. […] Inhibition of the pathway is defined based on the normalized phospho-S6 intensity in rapamycin treated cells. Active cells are defined as those with a normalized phospho-S6 staining above this threshold, and each treatment is reported as the % positive cells in the well, where thresholds are defined by selecting wells with the highest and lowest signal and differentiating between the % non-active and % active populations. In addition to the pathway specific phospho-S6 endpoint, the number of PI stained cells from the Acumen is recorded as a measure of cell viability. […]
Potency is read from the fitted curve at half-maximal effect.

SMILES	Potency
CCN(CC)C(=O)c1ccc(NC(=O)CCn2nc(-c3ccc(C)cc3)c3ccccc3c2=O)cc1	inactive
Cc1ccc(-n2c(/C=C/c3ccc(Br)s3)nc3ccccc3c2=O)cc1C	inactive
Cc1cccc(CN2CCc3nc(N4CCN(c5ccccn5)CC4)ncc3C2)c1	inactive
CCOc1ccc(CN(CCc2ccc3c(c2)OCO3)Cc2ccc(C)cc2)cc1	inactive
CN[C@@H]1C[C@@]2(C)O[C@@H]([C@@H]1OC)n1c3ccccc3c3c4c(c5c6ccccc6n2c5c31)C(=O)NC4	32.5 nM (active)
Cc1ccccc1-c1nc(CN2C(=O)CN=C(c3ccccc3)c3ccccc32)c(C)o1	inactive
O=C(Nc1ccon1)c1cccn(Cc2cccc(Cl)c2)c1=O	inactive
CCCOC(=O)c1c(C)oc2c1cc(NS(=O)(=O)c1ccc(OCC)cc1)c1ccccc12	656 nM (active)
Cc1ccccc1-n1c(/C=C/c2ccccc2F)nc2ccccc2c1=O	inactive
CCN(CC)CCSc1nc2ccccc2c(=O)n1-c1ccc(Cl)cc1	inactive
CCOc1ccc(N(C(C)C(=O)Nc2cc(Cl)ccc2OC)S(C)(=O)=O)cc1 (stereo not drawn)	3690 nM (active)
Cc1ccccc1-n1c(/C=C/c2c(C)[nH]c3ccccc23)nc2ccccc2c1=O	1850 nM (active)
CCOc1ccc(NC(=O)CSc2oc(-c3ccccc3)nc2S(=O)(=O)c2ccc(Cl)cc2)cc1	3690 nM (active)
